Screens as filed in PubChem.
CCHFV vOTU inh: CCHFV vOTU protease inhibitors, primary screen, biochemical, Pep-AMC substrate, fluorescence; Crimean-Congo hemorrhagic fever virus L polyprotein viral ovarian tumor (vOTU) protease …; inhibition, % at 11.5 µM; 0.55% of 370,000 active; AID 651958, 2012; in the data active means inhibition above about 30%
MazF activator: activators of E. coli MazEF toxin-antitoxin RNase, primary screen, biochemical, fluorescence, uHTS; Endoribonuclease toxin MazF (Escherichia coli (strain K12)), P0AE70; FAM/BHQ RNA-DNA oligo cleavage fluorescence, 5 h; activation, % at 20 µM; 0.32% of 350,000 active; AID 504720, 2011; in the data active means activation above about 50%
Target sequence (P0AE70 whole entry, looked up): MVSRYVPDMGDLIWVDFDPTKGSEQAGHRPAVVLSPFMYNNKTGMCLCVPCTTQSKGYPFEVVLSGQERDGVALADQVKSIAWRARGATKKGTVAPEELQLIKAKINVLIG
VHR inh abs: VHR1 phosphatase inhibitors, primary screen, biochemical, absorbance, uHTS; Dual specificity protein phosphatase 3 (Homo sapiens), P51452; recombinant VHR phosphatase, pNPP absorbance; inhibition, % at 13.3 µM; 0.52% of 290,000 active; in the data active means inhibition above about 50%
Target sequence (P51452 whole entry, looked up): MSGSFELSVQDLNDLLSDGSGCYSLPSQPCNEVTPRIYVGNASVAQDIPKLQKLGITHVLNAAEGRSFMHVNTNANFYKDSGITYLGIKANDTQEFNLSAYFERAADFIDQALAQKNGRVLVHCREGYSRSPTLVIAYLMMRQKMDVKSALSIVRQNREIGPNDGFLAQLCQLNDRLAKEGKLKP
SARS 3CLpro inh: SARS-CoV 3CLpro protease inhibitors, primary screen, biochemical, quenched FRET; recombinant SARS-CoV 3CLpro, quenched FRET peptide cleavage; inhibition, % at 6 µM; 0.14% of 290,000 active; in the data active means inhibition above about 12%
BJeLR lethal: MLPCN primary cell-based screen for lethality selective to Ras in HRASV12 cells; BJeLR (HRASV12) viability, CellTiter-Glo ATP luminescence, 48 h; inhibition, % (test concentration not listed); 0.17% of 300,000 active; AID 1554, 2009; in the data active means inhibition above about 50%
Large screens that a line does not name were inactive. This is a sample that favours compounds with a hit; in the whole collection about 1.4% have one here.

CC(C)(C)OC(=O)N/N=C/c1ccc(N2CCOCC2)s1	MazF activator 226.0
Cc1cc(NC(=O)CN2C(=O)NC3(CCCCC3)C2=O)no1	none
O=C(O)CCNc1cc(N2CCN(C(=O)c3ccco3)CC2)c2noc3c2c1C(=O)c1ccccc1-3	CCHFV vOTU inh 54
COc1ccc2c(C)nc(Nc3nc(-c4ccccc4)cc(=O)[nH]3)nc2c1	BJeLR lethal 58
Cc1cccc(NC(=O)Cn2c(=O)n(CCC(=O)NC3CCCC3)c(=O)c3ccccc32)c1	MazF activator 83.6
N#CC(C(=O)NCCc1ccccc1)c1nc2ccccc2nc1N1CCCCC1 (stereo not drawn)	MazF activator 150
COc1cccc(CNS(=O)(=O)c2c(C(=O)N3CCCCC3)c(C)n(C)c2C)c1	VHR inh abs 54.2
C=CCN1[C@@H](C)COc2cccc(N3CCCC3)c2S1(=O)=O	none (no result: MazF activator, VHR inh abs, SARS 3CLpro inh, BJeLR lethal)
COc1cccc(/C=N/NC(=O)c2ccc3nc[nH]c3c2)c1O	none
Cc1ccc2nc(C(Cl)(Cl)Cl)nc(N/N=C/c3ccncc3)c2c1	none
C=C1C(=O)O[C@@H]2C[C@@H](C)[C@H]3C=CC(=O)[C@]3(O)C[C@@H]12	BJeLR lethal 65.9 (no result: SARS 3CLpro inh)
N#C/C(=C\c1ccc([N+](=O)[O-])o1)c1nc2ccccc2[nH]1	VHR inh abs 51.9
O=C(CN1C(=O)S/C(=C\c2cccs2)C1=O)Nc1ccc(O)c(C(=O)O)c1	none
COC(=O)[C@]12C[C@H](CC(=O)N3CCN(C(=O)c4ccco4)CC3)C(=O)N(Cc3ccc4c(c3)OCO4)C1=C[C@H](C(C)C)O[C@@H]2C1CC1	none (no result: MazF activator, VHR inh abs, SARS 3CLpro inh, BJeLR lethal)
CCCCCCCC[n+]1cccc2c3ccccc3ccc21	none
C=CCc1ccc(OCCn2nnc3ccccc32)c(OC)c1	VHR inh abs 55.5
COc1ccccc1/C=C1\SC(=S)N(CCC(=O)NC2=NCCS2)C1=O	MazF activator 172
Cc1nn2c(N3CCN(C4CCCC4)CC3)cc(C(C)(C)C)nc2c1-c1ccccc1	VHR inh abs 51.4
COC(=O)[C@@]12CCCCC=C1N(CCc1ccc(Cl)cc1)C(=O)[C@H]2CC(=O)NCc1ccc(C)o1	none (no result: MazF activator, VHR inh abs, SARS 3CLpro inh, BJeLR lethal)
Cc1cc(C(=O)N/N=C/c2ccc(-c3ccc([N+](=O)[O-])cc3C)o2)n[nH]1	MazF activator 75.4
O=C(Nc1ccc(F)cc1F)C1CCCN1S(=O)(=O)c1cccnc1 (stereo not drawn)	none (no result: MazF activator, VHR inh abs, SARS 3CLpro inh, BJeLR lethal)
CN(C)C=Nc1nonc1-c1ccccc1	none
COc1ccc(C(=O)CSc2cc(C)[nH]c(=O)n2)cc1	VHR inh abs 50
O=C(OCc1ccc(Br)cc1)c1cc([N+](=O)[O-])ccc1N1CCOCC1	none (no result: VHR inh abs, SARS 3CLpro inh, BJeLR lethal)
COc1ccccc1CN(C)C(=O)C1CCCN(c2nc3ccccc3o2)C1 (stereo not drawn)	none (no result: MazF activator, VHR inh abs, SARS 3CLpro inh, BJeLR lethal)
CCN1CCN(c2cc(C)c3cc(NC(=O)c4ccc(C)c(C)c4)ccc3n2)CC1	MazF activator 59 (no result: VHR inh abs)
Nn1c(SCC(=O)Nc2ccccc2-c2ccccc2)nnc1-c1cc(-c2ccc(Cl)cc2)n[nH]1	none (no result: MazF activator, VHR inh abs, SARS 3CLpro inh, BJeLR lethal)
C/C(=N\NC(=O)c1ccc(F)cc1)c1ccccn1	BJeLR lethal 105.9
CCCCCc1ccc(-c2n[nH]c(=O)c3ccccc23)cc1	none (no result: MazF activator, VHR inh abs, SARS 3CLpro inh, BJeLR lethal)
COc1ccc(Cn2c(-c3ccccc3C)nc3c(c(=O)c4ccccc4n3C)c2=O)cc1	MazF activator 67.0 (no result: VHR inh abs, SARS 3CLpro inh)
O=[N+]([O-])c1ccc(COc2cccc(CNc3ccc(F)cc3)c2)cc1	none
COc1ccc(CNC(=O)c2cc(-c3ccccc3)c(N3CCOCC3)s2)cc1OC	none (no result: MazF activator, VHR inh abs, SARS 3CLpro inh, BJeLR lethal)
CC(C)CC(=O)N1CCC(C(=O)NCC2COc3ccccc3O2)CC1 (stereo not drawn)	none (no result: MazF activator, VHR inh abs, SARS 3CLpro inh, BJeLR lethal)
COc1cc(/C=C2\SC(c3ccc(C)cc3)=NC2=O)cc(OC)c1OC	MazF activator 102 (no result: CCHFV vOTU inh)
Cc1cc(NC(=O)CSc2ccccn2)cc(NC(=O)CSc2ccccn2)c1	VHR inh abs 54
COc1ccc(N2CCN(CCNS(=O)(=O)c3ccc(F)cc3)CC2)cc1	none (no result: MazF activator, VHR inh abs, SARS 3CLpro inh, BJeLR lethal)
COc1ccccc1NC(=O)NNC(=O)CCN1CCOCC1	VHR inh abs 57
CCOc1ccc(-n2c(SCC(=O)Nc3cccc4ccccc34)nnc2-c2cccs2)cc1	none (no result: MazF activator, VHR inh abs, SARS 3CLpro inh, BJeLR lethal)
CC1CN(c2nc3ccccc3nc2SCC(=O)N2CCN(S(=O)(=O)c3ccc(F)cc3)CC2)CC(C)O1 (stereo not drawn)	none (no result: MazF activator, VHR inh abs, SARS 3CLpro inh, BJeLR lethal)
Cc1ccc(CS(=O)(=O)CCC(=O)NCCCN2CCCC2)cc1	VHR inh abs 51.0
N#CC(C(=O)NCCc1ccccc1)c1nc2ccccc2nc1N1CCOCC1 (stereo not drawn)	MazF activator 928
Cc1ccc(N(CC(=O)N2CCCC2)S(C)(=O)=O)cc1C	VHR inh abs 58
Cc1cccc(C)c1Nc1nnc(SCC(=O)NC(=O)c2cccn2C)s1	VHR inh abs 51
c1ccn(-c2ccc(-c3ccn[nH]3)cc2)c1	MazF activator active
COc1ccc(S[C@]2(C(=O)N3CCN(c4ncccn4)CC3)CC(=O)N[C@@H]2c2ccc(OC)cc2)cc1	none (no result: MazF activator, VHR inh abs, SARS 3CLpro inh, BJeLR lethal)
CCOC(=O)C1=C(C)N(C)C(C)=C(C(=O)OCC)C1c1ccccn1	none
Cc1ccc2c(c1)CCCN2N=O	none
Cc1oc2c(c1C(=O)NCc1cccnc1)C(=O)c1ccccc1C2=O	BJeLR lethal 75.9 (no result: CCHFV vOTU inh)
Cc1sc(NC(=O)c2sc3nc4c(C)cccc4cc3c2N)c(C#N)c1C	none
COc1ccc(N(C(=O)CCl)C(C(=O)NCCc2ccccc2)c2cccs2)cc1 (stereo not drawn)	BJeLR lethal 114
CCc1ccc(NC(=O)CN(C)S(=O)(=O)c2ccc3[nH]c(=O)oc3c2)cc1	none (no result: CCHFV vOTU inh)
Cn1c(COc2ccccc2)nnc1SCC(=O)Nc1ccc(OCc2ccccc2)cc1	none (no result: MazF activator, VHR inh abs, SARS 3CLpro inh, BJeLR lethal)
CC(C)(C)NC(=O)CN(C(=O)CCC(=O)Nc1nccs1)c1ccc(F)c(Cl)c1	VHR inh abs 53.0
O=C(OC12CCCN(C1)/C(=C/c1ccncc1)C2)c1ccc(F)cc1 (stereo not drawn)	none (no result: MazF activator, VHR inh abs, SARS 3CLpro inh, BJeLR lethal)
CC(C)(C)NC(=S)Nc1ccc(Nc2ccccc2)cc1	VHR inh abs 53
O=C(CN1C(=O)CCSc2ccccc21)Nc1cccc(Cl)c1F	none (no result: MazF activator, VHR inh abs, SARS 3CLpro inh, BJeLR lethal)
COc1c2c(c3c(c1OC)c(=O)c1ccccc1n3C)OCO2	none (no result: VHR inh abs, SARS 3CLpro inh, BJeLR lethal)
CCCC(=O)Nc1ccc(C(=O)N/N=C/c2ccc([N+](=O)[O-])o2)cc1	BJeLR lethal 122
